High-throughput results: PubChem, The Scripps Research Institute Molecular Screening Center
MITF inh: inhibitors of human MITF | O75030 | AlphaScreen MITF homodimerization, bead proximity signal | inhibition, % at 2.6 µM | 650,000 tested, 0.91% active | AID 1259374; in the data active means inhibition above about 50%;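 further: 0% = vehicle wells with protein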
GPR151 activ: activators of human GPR151 | Q8TDV0 | AID 1508602 | PathHunter beta-arrestin GPR151 cells, luminescence | activation, % at 11.2 µM | 650,000 tested, 1% active; in the data active means activation above about 4.9%;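 further: 0% = median of compound wells and 100% = cells with positive control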
TEAD-YAP block: TEAD-YAP interaction inhibition. AID 1259422. HEK-TIYL cells, TEAD-Gal4/YAP UAS-luciferase luminescence. inhibition, % at 9.12 µM. 640,000 tested, 1.4% active; in the data active means inhibition above about 32%;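 further: 0% = median of test compound wells and 100% = reference inhibitor wells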
FBW7 activator: activators of human E3 ligase FBW7; AlphaScreen FBW7–phospho-cyclin E peptide binding, activator screen; normalized activity (activation), % at 26.1 µM; 650,000 tested, 0.13% active; AID 1259310; in the data active means normalized activity above about 1.9%;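 further: purified mutant Fbw7 with reduced substrate affinity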
GPR151 conf act: human GPR151 activation, confirmation screen; shares compounds with GPR151 activ; GPR151 PathHunter beta-arrestin cells, luminescence, 90 min; % of EA-reagent control over plate median; activation, % at 11.2 µM; 6,700 tested, under 10 active;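 active means mean percent activation across replicates above the confirmation screen cutoff of 4.91%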
GPR119 counter: GPR119 activation, counter-screen for GPR151 activators; shares compounds with GPR151 activ; GPR119 PathHunter beta-arrestin cells, luminescence, 90 min; 0 = compound-well median, 100 = enzyme-acceptor control; activation, % at 11.2 µM; 6,700 tested, 0.3% active; AID 1508611;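 active means mean percent activation in the counterscreen above 29.09%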;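 further: counterscreen on off-target GPR119 to flag nonselective hits from the GPR151 activator screen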
Target sequence (Q8TDV5 whole entry, looked up): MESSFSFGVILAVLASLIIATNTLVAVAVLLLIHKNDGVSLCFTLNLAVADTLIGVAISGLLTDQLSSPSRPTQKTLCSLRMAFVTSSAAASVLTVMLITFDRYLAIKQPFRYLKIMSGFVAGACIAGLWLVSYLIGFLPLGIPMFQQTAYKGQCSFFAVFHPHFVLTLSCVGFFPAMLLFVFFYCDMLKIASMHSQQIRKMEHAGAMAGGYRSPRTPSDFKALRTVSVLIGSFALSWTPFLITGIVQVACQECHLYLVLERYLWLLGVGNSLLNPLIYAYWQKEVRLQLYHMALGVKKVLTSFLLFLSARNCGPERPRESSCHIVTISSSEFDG
An asterisk follows results filed as active; ! = not confirmed by another sample. A selection: hits, their analogues and other compounds. The true share with any hit is near 3.5%.

What do the screens show for `Nc1ccc(-c2nc3ccc(N)cc3s2)cc1`?
MITF inh: 1; GPR151 activ: -9; TEAD-YAP block: 18; FBW7 activator: 0

How did O=C(Nc1cccnc1Cl)c1cnn2c(C(F)(F)F)cc(-c3cccs3)nc12 do in these assays?
MITF inh: 3; GPR151 activ: -1; TEAD-YAP block: 0; FBW7 activator: 0

What do the screens show for `O=C(CN1C(=O)/C(=C/c2ccccc2)Sc2ccccc21)NCc1ccc2c(c1)OCO2`?
MITF inh: -2; GPR151 activ: 9.0*; TEAD-YAP block: -1; FBW7 activator: 0; GPR151 conf act: 0; GPR119 counter: -1

How did Cn1c(=O)cc(N2CCCCC2)n(Cc2cccc(C(F)(F)F)c2)c1=O do in these assays?
MITF inh: 2; GPR151 activ: 1; TEAD-YAP block: -9; FBW7 activator: 0

What do the screens show for `CC(c1ccccc1)N1C(=O)CC(Nc2ccc(N3CCOCC3)cc2)C1=O` (configuration not stated)?
MITF inh: 8; GPR151 activ: 7.2*; TEAD-YAP block: 1; FBW7 activator: -1; GPR151 conf act: 0; GPR119 counter: 13

Results for Cc1ccc(/C=C(\C#N)C(=O)Nc2ccc(SC(F)F)cc2)o1 ?
MITF inh: 1; GPR151 activ: 0; TEAD-YAP block: -64; FBW7 activator: 0

Results for CCOC(=O)N1CCN(c2c(NC3CCCCCCC3)c(=O)c2=O)CC1 ?
MITF inh: 3; GPR151 activ: 3; TEAD-YAP block: 2; FBW7 activator: 0

How did CCOC(=O)C1C(=O)CC(C)(O)C(C(=O)OCC)C1c1cccnc1 (configuration not stated) do in these assays?
MITF inh: -3; GPR151 activ: 5.0*; TEAD-YAP block: -9; FBW7 activator: 0; GPR151 conf act: 0; GPR119 counter: 4

How did CCSCCOC(=O)C1=C(C)NC2=C(C(=O)CC(C)(C)C2)C1c1cccc(C)c1 (configuration not stated) do in these assays?
MITF inh: -11; GPR151 activ: -1; TEAD-YAP block: 3; FBW7 activator: 0

What do the screens show for `O=C(Cn1cnc2ccccc2c1=O)NCCC(=O)N1CCOCC1`?
MITF inh: -20; GPR151 activ: 0; TEAD-YAP block: -5; FBW7 activator: 0

How did CC(=O)c1ccc(NC(=O)CN2CCN(Cc3nc4ccccc4n3C)CC2)cc1 do in these assays?
MITF inh: 1; GPR151 activ: 6.3*; TEAD-YAP block: -3; FBW7 activator: 0; GPR151 conf act: 0; GPR119 counter: -3

Results for O=c1cnn(-c2ccccc2)c(-c2ccccc2)c1 ?
MITF inh: 2; GPR151 activ: 6.7*; TEAD-YAP block: -7; FBW7 activator: 0; GPR151 conf act: 0; GPR119 counter: -2

Results for COC(=O)CSc1nnc(C)n1-c1ccc(N(C)C)cc1 ?
MITF inh: -18; GPR151 activ: 5.6*; TEAD-YAP block: 1; FBW7 activator: 0; GPR151 conf act: 0; GPR119 counter: 4

What do the screens show for `COC(=O)c1ccc(NC(=O)COc2ccc(C34CC5CC(CC(C5)C3)C4)cc2)cc1`?
MITF inh: 5; GPR151 activ: 5.3*; TEAD-YAP block: 7; FBW7 activator: 0; GPR151 conf act: -1; GPR119 counter: 3

What do the screens show for `O=S(=O)(NCC(c1ccco1)N1CCc2ccccc2C1)c1ccc2c(c1)OCCO2` (configuration not stated)?
MITF inh: -4; GPR151 activ: -1; TEAD-YAP block: 1; FBW7 activator: 0

Results for CC(C)C(=O)NCCc1nnc2n1CCN(Cc1cc3ccccc3o1)CC2 ?
MITF inh: 8; GPR151 activ: 0; TEAD-YAP block: 7; FBW7 activator: 0

Results for C=CCn1c(SCC(=O)Nc2cccc(SC)c2)nnc1-c1ccccc1O ?
MITF inh: -6; GPR151 activ: 5.7*; TEAD-YAP block: 10; FBW7 activator: 0; GPR151 conf act: 1; GPR119 counter: -2

What do the screens show for `CCCCNCc1cc(Cl)c(OCC(=O)NC(C)(C)C)c(OCC)c1`?
MITF inh: -10; GPR151 activ: 7.0*; TEAD-YAP block: 8; FBW7 activator: 1; GPR151 conf act: 0; GPR119 counter: 6

How did CN(C)CCCOc1nn(Cc2ccccc2)c2ccccc12 do in these assays?
MITF inh: 0; GPR151 activ: 6.2*!; TEAD-YAP block: -10; FBW7 activator: 0; GPR151 conf act: 1; GPR119 counter: -5

What do the screens show for `COc1ccccc1-c1csc(NC(=O)c2cc(OC)c(OC)c(OC)c2)n1`?
MITF inh: inactive; GPR151 activ: 0; TEAD-YAP block: 12; FBW7 activator: 0

What do the screens show for `NC(=O)CSc1nnc2n(Cc3ccccc3)c3ccccc3n12`?
MITF inh: -3; GPR151 activ: 6.1*; TEAD-YAP block: -7; FBW7 activator: 0; GPR151 conf act: 1; GPR119 counter: -3

How did O=c1[nH]c(N/N=C/c2cc([N+](=O)[O-])ccc2O)nnc1Cc1ccccc1 do in these assays?
MITF inh: 42; GPR151 activ: 6.2*; TEAD-YAP block: 3; FBW7 activator: 0; GPR151 conf act: 1; GPR119 counter: 2

What do the screens show for `COc1ccc(OC)c(C2CC(=O)N3CN(c4ccccc4)CSC3=C2C#N)c1` (configuration not stated)?
MITF inh: 16; GPR151 activ: 5.7*; TEAD-YAP block: 2; FBW7 activator: 0; GPR151 conf act: 0; GPR119 counter: 0

How did COc1ccc2cccc(NC(=O)c3ccco3)c2n1 do in these assays?
MITF inh: 8; GPR151 activ: 6.4*; TEAD-YAP block: -1; FBW7 activator: 0; GPR151 conf act: 0; GPR119 counter: 9

What do the screens show for `Cc1ccc(-c2nc3ccccc3c(=O)[nH]2)cc1`?
MITF inh: -1; GPR151 activ: -4; TEAD-YAP block: 20; FBW7 activator: 0

How did COc1cccc(C=O)c1OS(=O)(=O)c1ccc(Cl)cc1 do in these assays?
MITF inh: -5; GPR151 activ: 1; TEAD-YAP block: 11; FBW7 activator: 0

What do the screens show for `COc1ccc(NC(=O)N2CCCCCC2)cc1OC`?
MITF inh: 15; GPR151 activ: 5.5*; TEAD-YAP block: -3; FBW7 activator: 0; GPR151 conf act: -2; GPR119 counter: -18
